Experimental data taken from the supplement of paper PMC11732987, “Enantioselective OTUD7B fragment discovery through chemoproteomics screening and high-throughput optimisation” (Communications Chemistry, 2025).

Target: T1, USP38 (UniProt Q8NB14)
T1 sequence (whole entry): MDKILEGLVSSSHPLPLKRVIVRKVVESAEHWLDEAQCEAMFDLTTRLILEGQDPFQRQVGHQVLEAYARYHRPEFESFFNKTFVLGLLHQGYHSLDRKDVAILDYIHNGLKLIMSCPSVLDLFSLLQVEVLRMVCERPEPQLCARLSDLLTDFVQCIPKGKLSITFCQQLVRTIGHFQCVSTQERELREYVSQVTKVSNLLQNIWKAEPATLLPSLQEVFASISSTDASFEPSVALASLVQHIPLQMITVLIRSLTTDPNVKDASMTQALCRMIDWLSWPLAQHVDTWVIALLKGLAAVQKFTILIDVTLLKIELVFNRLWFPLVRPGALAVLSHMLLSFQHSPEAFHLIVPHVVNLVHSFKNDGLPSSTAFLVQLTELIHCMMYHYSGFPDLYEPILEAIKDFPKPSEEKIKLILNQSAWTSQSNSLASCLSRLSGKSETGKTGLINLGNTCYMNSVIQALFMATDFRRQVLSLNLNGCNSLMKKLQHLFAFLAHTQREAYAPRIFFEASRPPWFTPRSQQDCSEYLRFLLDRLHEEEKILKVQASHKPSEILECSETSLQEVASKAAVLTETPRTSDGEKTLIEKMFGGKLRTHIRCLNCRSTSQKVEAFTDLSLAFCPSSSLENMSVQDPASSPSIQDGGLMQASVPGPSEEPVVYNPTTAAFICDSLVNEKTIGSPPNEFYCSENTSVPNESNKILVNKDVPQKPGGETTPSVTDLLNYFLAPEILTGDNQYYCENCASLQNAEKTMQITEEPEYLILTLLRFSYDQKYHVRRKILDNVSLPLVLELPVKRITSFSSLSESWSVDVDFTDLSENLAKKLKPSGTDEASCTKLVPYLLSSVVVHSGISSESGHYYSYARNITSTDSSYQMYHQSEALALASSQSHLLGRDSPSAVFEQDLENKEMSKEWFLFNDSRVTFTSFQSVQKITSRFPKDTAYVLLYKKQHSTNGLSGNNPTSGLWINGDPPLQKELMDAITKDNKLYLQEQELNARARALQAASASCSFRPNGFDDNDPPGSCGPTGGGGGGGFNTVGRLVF
Assay: log2 ratio of Biotin-Ahx-Ub-VS probe labelling (compound/DMSO); higher = less target engagement, active = hit call of the paper (q ≤ 0.05, log2 ratio ≤ -1)
Details: treatment time: 3 h
How it was run: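 Values are average ratios of compound to vehicle from an unpaired t-test, limited to proteins with at least two unique peptides. HEK293T lysate (495 µg per sample, in Tris/CHAPS/IGEPAL buffer with protease inhibitors) was exposed in triplicate to a concentration series of compound or to vehicle for 3 h, then to Biotin-Ahx-Ub-VS at 0.5 µM final for 1 h. Labelled deubiquitinases were enriched on NeutrAvidin, digested with LysC and trypsin, and analysed by diaPASEF LC-MS/MS. Ratios are given on a log2 scale from Spectronaut label-free protein quantities normalised to the global median.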

Measured: log2 ratio of Biotin-Ahx-Ub-VS probe labelling

O=C(CCl)N[C@H]1CCCc2ccccc21
inactive: compound concentration: 0.78uM -0.147 | compound concentration: 1.56uM -0.192 | compound concentration: 3.13uM -0.169 | compound concentration: 6.25uM -0.0221 | compound concentration: 12.5uM -0.0585 | compound concentration: 25uM -0.166 | compound concentration: 50uM -0.069 | compound concentration: 100uM -0.102 | compound concentration: 200uM -0.211
